Rows were chosen to be rich in hits. Some 1.2% of all compounds tested hit in one or more screens of this group.
PKA-R2B activ = activators of PKA-R2B holoenzyme, primary screen, biochemical, fluorescence polarization, Cy5-IP20, human | AID 504700, 2011 | 340,000 compounds, 0.079% hits | cAMP-dependent protein kinase catalytic subunit beta (Homo sapiens) + cAMP-dependent … | activation, % at 11.4 µM | PKA-R2B holoenzyme dissociation; R2B truncated from residue 108, S112A mutant; 0% DMSO only, 100% 113 µM cGMP;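 active means activation above a cutoff set at the mean over all compounds plus 3 SD, cut at about 18% in these data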;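 further: higher means more holoenzyme dissociation and a rise in polarization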
PKA-R1A activ = activators of PKA-R1A holoenzyme, primary screen, biochemical, fluorescence polarization, Cy5-IP20, bovine R1A, mouse PKAc | cAMP-dependent protein kinase type I-alpha regulatory subunit (Bos taurus) + … | PKA-R1A dissociation; scaled: DMSO 0%, 113 µM cGMP 100% | activation, % at 11.4 µM | 340,000 compounds, 0.083% hits | AID 504707, 2011;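 active means percent activation above the mean of all tested compounds plus 3 SD, cut at about 19% in these data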;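 further: higher means more PKAc released from R1A so a rise in polarization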
PG9 Ab binder = binders of HIV-1 gp120 antibody PG9, primary screen, biochemical, TR-FRET; HIV-1 gp120 / PG9 antibody interaction; AID 624416, 2012; TR-FRET gp120-PG9 antibody binding; inhibition, % at 6.7 µM; 360,000 compounds, 0.43% hits; in the data active means inhibition above about 8.5%
NR1D1 modulator = modulators of Rev-erb alpha DNA binding, primary screen, biochemical, FITC-DNA, fluorescence polarization, uHTS; Nuclear receptor subfamily 1 group D member 1 (Homo sapiens), P20393; Rev-erbα–FITC-DNA binding, 90 min; activity, % at 10 µM; 370,000 compounds, 0.79% hits;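 active means activity above about 14%, limit read from the data; passing the limit was not always enough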
Target sequence (P20393 whole entry, looked up): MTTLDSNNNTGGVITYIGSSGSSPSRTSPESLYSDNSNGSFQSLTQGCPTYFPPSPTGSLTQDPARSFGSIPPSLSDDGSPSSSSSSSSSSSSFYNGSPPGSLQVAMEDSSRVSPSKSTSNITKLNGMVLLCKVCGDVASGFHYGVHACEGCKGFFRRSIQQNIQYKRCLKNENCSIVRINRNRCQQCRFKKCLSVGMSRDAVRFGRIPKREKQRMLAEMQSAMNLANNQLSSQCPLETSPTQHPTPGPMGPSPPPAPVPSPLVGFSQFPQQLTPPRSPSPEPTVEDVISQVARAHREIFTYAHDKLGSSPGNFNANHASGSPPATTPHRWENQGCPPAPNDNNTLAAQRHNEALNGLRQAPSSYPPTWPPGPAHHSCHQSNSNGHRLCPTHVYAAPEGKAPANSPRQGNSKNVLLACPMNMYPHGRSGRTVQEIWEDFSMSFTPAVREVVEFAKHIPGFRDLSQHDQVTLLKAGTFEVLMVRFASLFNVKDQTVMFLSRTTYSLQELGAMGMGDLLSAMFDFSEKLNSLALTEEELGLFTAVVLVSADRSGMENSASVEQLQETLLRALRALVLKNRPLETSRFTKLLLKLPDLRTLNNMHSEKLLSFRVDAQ
NR1D1 mod conf = modulators of Rev-erb alpha DNA binding, confirmation, biochemical, FITC-DNA, fluorescence polarization, single point | shares compounds with NR1D1 modulator | 90 min | activation, % at 25 µM | 3,000 compounds, 61% hits;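 active means activation at or above a set limit, or at least 3 SD above the negative control mean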
RORg counter = modulation of RORgamma DNA binding, dose response, counter-screen for Rev-erb alpha modulator project, biochemical, fluorescence polarization, FITC-DNA. shares compounds with NR1D1 modulator. purified RORgamma protein-FITC-DNA binding. IC50, µM. 910 compounds, 8% hits;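 active means Compounds whose fitted half-maximal concentration for disrupting protein-DNA binding is below 10 micromolar; the record names Rev-erb in its text, so the target is in doubt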
Each line names hits and unclear results; the compound was inactive in the other large screens (follow-up assays come after a bar, where shown).

O=C(NC1CCSc2ccccc21)c1ccc(F)cc1 (stereo not given)	none
COc1ccccc1CNC(=O)c1c(O)c2cc(OC)c(OC)cc2[nH]c1=O	NR1D1 modulator 28 | NR1D1 mod conf 19
N#Cc1c(-c2ccccc2Cl)cc(-c2ccccc2)nc1Br	NR1D1 modulator 32 | NR1D1 mod conf 22
Cc1ccc(Cc2cnc(NC(=O)c3ccco3)s2)cc1	none
CC(c1nc2ccccc2[nH]1)n1c(=O)c(-c2cccs2)nc2ccccc21 (stereo not given)	NR1D1 modulator 30 (no result: PKA-R2B activ, PKA-R1A activ) | NR1D1 mod conf 18
CCCCN1C(=O)N2Cc3cc(OC)ccc3C2CS1(=O)=O (stereo not given)	none (no result: PKA-R2B activ, PKA-R1A activ, PG9 Ab binder)
CCOC(=O)c1cc2sc(C)cc2n1CC(=O)N1CCc2ccccc21	NR1D1 modulator 22 | NR1D1 mod conf 24
Cc1ccc(S(=O)(=O)N2CC(O)CC2C(=O)O)cc1 (stereo not given)	none
CC(=O)CC[C@@H]1CC[C@]2(CCCN(C(=O)c3ccno3)C2)O1	none (no result: PKA-R2B activ, PKA-R1A activ, PG9 Ab binder)
CCOC(=O)c1cc2sccc2n1CC(=O)N1CCCc2ccccc21	none
O=[N+]([O-])c1ccccc1N=Nc1ccc(O)cc1O	NR1D1 modulator 32 (no result: PKA-R2B activ, PKA-R1A activ) | NR1D1 mod conf 17
CCCCOc1cc(C(=O)NCCN(CC)CC)c2ccccc2n1	none
COc1ccc(CC(/C=C/c2ccc(F)cc2)c2ccccc2)cc1 (stereo not given)	none (no result: PKA-R2B activ, PKA-R1A activ, PG9 Ab binder)
COc1ccc(CCNC(=O)CCCn2c(=S)[nH]c3cc4c(cc3c2=O)OCO4)cc1OC	none
CCCCNC(=O)C[C@H]1C[C@@]2(C(=O)OC)C(=C[C@H](COCc3ccccc3)O[C@@H]2C)N(Cc2cccc3ccccc23)C1=O	none (no result: PKA-R2B activ, PKA-R1A activ, PG9 Ab binder)
O=S(=O)(O)c1cccc(N=Nc2c(O)ccc3ccccc23)c1	NR1D1 modulator 30 | NR1D1 mod conf inactive
CC(=O)OCCCN1C(=O)CCC12CCC(C)CC2 (stereo not given)	none (no result: PKA-R2B activ, PKA-R1A activ, PG9 Ab binder)
COc1ccccc1NC(=O)OCCCN1CCC2(CCC(C)CC2)C1=O (stereo not given)	none (no result: PKA-R2B activ, PKA-R1A activ, PG9 Ab binder)
CCCCOCCCNC(=O)C[C@H]1C[C@@]2(C(=O)OC)C(=C[C@H](C(C)C)O[C@@H]2C2CC2)N(CCC2=CCCCC2)C1=O	none (no result: PKA-R2B activ, PKA-R1A activ, PG9 Ab binder)
N#C/C(=C(/O)C(Cl)c1ccccc1)c1nc2ccccc2s1 (stereo not given)	NR1D1 modulator 76 | NR1D1 mod conf 49 | RORg counter inactive
CCOC(=O)c1ccc(NC(=O)C2CC(O)CN2S(=O)(=O)c2ccc(C)cc2)cc1 (stereo not given)	NR1D1 modulator 21 | NR1D1 mod conf inactive
O[C@H]1C[C@H](c2ccccc2)N(Cc2cccs2)C[C@@H]1n1cc(C2CC2)nn1	NR1D1 modulator 18 | NR1D1 mod conf inactive
CC(/C=C/c1ccccc1F)=N\NC(=O)c1cccc(F)c1	NR1D1 modulator 17 | NR1D1 mod conf inactive
CCN(CC)c1ccc(NC(=O)CSc2nc3ccccc3c(=O)n2-c2ccc(C)cc2)cc1	none (no result: PKA-R2B activ, PKA-R1A activ, PG9 Ab binder)
Cc1nc2c(C)cccn2c(=O)c1NC(=O)c1cccc2ccccc12	NR1D1 modulator 29 | NR1D1 mod conf inactive
COC(=O)c1c(NC(=O)c2ccc(Br)s2)sc2c1CCC2	NR1D1 modulator 25 | NR1D1 mod conf 28
O=C(c1ccc(Cl)cc1)N1CCN(c2ccccn2)CC1	none (no result: PKA-R2B activ, PKA-R1A activ, PG9 Ab binder)
CCOc1ccc(C(=O)/C=C/Nc2ccc(S(=O)(=O)Nc3cc(C)nc(C)n3)cc2)cc1	NR1D1 modulator 20 (no result: PKA-R2B activ, PKA-R1A activ) | NR1D1 mod conf inactive
NC(=O)c1c(NC(=O)c2ccccc2)sc2c1CCc1ccccc1-2	NR1D1 modulator 47 | NR1D1 mod conf 18
